{
  "source": "PubChem BioAssay (EPA / NIEHS)",
  "key": {"[1]": {"molecular_target": "human Dopamine Receptor D2 (DRD2), DRD2 (gene 1813) (UniProt P14416)", "sequence (P14416 whole entry, looked up)": "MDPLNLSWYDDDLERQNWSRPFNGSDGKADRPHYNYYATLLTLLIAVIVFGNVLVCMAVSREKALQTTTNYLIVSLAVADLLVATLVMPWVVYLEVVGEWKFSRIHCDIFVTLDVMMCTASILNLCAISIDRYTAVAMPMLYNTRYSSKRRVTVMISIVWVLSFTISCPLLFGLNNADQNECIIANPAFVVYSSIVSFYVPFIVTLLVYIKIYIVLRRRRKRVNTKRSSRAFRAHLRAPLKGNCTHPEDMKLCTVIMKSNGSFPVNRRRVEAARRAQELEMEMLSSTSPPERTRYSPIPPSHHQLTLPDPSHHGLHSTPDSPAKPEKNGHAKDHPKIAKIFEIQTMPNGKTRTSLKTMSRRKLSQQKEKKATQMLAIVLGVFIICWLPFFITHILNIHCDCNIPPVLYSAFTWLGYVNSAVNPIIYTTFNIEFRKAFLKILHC", "experiment": "NVS_GPCR_hDRD2s: NovaScreen (NVS) G Protein-Coupled Receptor Assay for human Dopamine Receptor D2 (DRD2) (AID 2283266)", "how_it_was_run": "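Radioligand displacement used human DRD2 membranes extracted from CHO cells and was read by filter-based scintillation counting after 1.5 hours. Primary screening was in duplicate at 25 uM. Loss of signal versus DMSO was fitted, with concentration series in follow-up.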"}, "[2]": {"molecular_target": "D(1A) dopamine receptor (Homo sapiens) (UniProt P21728)", "sequence (P21728 whole entry, looked up)": "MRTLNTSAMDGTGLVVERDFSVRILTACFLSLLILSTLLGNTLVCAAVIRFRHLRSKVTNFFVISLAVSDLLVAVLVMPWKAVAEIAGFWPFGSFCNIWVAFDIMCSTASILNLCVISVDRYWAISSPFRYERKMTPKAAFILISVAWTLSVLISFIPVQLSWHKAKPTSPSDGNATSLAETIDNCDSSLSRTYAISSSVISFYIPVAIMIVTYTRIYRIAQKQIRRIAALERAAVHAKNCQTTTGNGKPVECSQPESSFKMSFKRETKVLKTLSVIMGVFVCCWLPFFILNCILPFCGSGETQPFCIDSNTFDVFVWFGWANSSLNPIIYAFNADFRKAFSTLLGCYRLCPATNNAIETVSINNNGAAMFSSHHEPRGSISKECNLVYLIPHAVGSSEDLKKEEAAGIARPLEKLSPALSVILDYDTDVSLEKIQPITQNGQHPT", "experiment": "NVS_GPCR_hDRD1: NovaScreen (NVS) G Protein-Coupled Receptor Assay for human Dopamine Receptor D1 (DRD1) (AID 2283269)", "how_it_was_run": "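Radioligand displacement binding on membranes/protein extracted from HEK293 expressing human D1, cell-free; read 1 h after dosing by filter-based scintillation counting. Primary screen in duplicate at 25 uM, actives followed up in concentration series; signal loss versus DMSO baseline.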"}, "[3]": {"molecular_target": "human Muscarinic, M4 Receptor, CHRM4 (gene 1132) (UniProt P08173)", "sequence (P08173 whole entry, looked up)": "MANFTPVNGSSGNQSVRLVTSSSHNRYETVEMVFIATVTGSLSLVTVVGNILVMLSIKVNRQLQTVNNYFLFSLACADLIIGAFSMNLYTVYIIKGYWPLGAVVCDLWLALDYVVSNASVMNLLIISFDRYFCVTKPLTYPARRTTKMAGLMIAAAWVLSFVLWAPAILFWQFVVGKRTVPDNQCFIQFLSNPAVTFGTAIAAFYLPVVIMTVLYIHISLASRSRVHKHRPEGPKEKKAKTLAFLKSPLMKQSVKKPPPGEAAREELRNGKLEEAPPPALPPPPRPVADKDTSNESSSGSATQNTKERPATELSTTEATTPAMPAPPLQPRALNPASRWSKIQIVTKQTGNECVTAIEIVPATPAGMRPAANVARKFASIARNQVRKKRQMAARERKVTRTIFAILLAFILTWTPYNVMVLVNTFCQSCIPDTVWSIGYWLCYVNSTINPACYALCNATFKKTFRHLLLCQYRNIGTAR", "experiment": "NVS_GPCR_hM4: NovaScreen (NVS) G Protein-Coupled Receptor Assay for human Muscarinic, M4 Receptor (AID 2283274)", "how_it_was_run": "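Cell-free radioligand displacement using CHO-derived human M4 receptor protein, 1 h after dosing; bound radioactivity by filtration and scintillation counting. Primary screen single 25 uM duplicate, actives followed in concentration series.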"}, "[4]": {"molecular_target": "Muscarinic acetylcholine receptor M5 (Homo sapiens) (UniProt P08912)", "sequence (P08912 whole entry, looked up)": "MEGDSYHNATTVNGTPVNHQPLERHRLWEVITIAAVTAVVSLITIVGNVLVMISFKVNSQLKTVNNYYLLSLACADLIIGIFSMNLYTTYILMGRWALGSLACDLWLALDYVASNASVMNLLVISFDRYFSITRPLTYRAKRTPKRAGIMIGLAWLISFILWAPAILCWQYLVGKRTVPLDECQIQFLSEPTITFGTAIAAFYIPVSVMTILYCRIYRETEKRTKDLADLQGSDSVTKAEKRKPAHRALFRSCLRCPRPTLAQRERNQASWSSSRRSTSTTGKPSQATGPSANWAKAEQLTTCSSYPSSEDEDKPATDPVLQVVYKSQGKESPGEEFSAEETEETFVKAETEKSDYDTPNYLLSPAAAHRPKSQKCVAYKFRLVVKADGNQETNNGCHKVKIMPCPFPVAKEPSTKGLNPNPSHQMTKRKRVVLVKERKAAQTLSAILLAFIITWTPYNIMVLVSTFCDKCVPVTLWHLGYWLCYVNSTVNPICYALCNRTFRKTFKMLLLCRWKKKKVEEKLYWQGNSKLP", "experiment": "NVS_GPCR_hM5: NovaScreen (NVS) G Protein-Coupled Receptor Assay for human Muscarinic, M5 Receptor (AID 2283275)", "how_it_was_run": "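Radioligand displacement on CHO-derived membrane preparations, 1 h, filter-based scintillation counting. Single-concentration duplicate screen at 25 uM; hits (e.g. 30% inhibition) retested in singleton concentration-response up to 50 uM. Loss of binding fitted versus DMSO.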"}, "[5]": {"molecular_target": "human Neurokinin, NK2 Receptor, TACR2 (gene 6865) (UniProt P21452)", "sequence (P21452 whole entry, looked up)": "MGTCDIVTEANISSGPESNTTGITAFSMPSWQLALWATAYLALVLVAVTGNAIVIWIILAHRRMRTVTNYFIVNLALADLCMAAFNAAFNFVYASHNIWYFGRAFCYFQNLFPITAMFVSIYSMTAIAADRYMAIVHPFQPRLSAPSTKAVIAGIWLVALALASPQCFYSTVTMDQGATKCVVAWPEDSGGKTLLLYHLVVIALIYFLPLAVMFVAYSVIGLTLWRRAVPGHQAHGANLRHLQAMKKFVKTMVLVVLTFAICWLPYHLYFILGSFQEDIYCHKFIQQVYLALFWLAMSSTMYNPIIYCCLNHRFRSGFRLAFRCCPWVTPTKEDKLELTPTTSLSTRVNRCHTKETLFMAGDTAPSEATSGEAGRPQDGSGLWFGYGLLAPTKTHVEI", "experiment": "NVS_GPCR_hNK2: NovaScreen (NVS) G Protein-Coupled Receptor Assay for human Neurokinin, NK2 Receptor (AID 2283278)", "how_it_was_run": "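Radioligand binding on membranes from CHO cells expressing receptor, filter-based scintillation read 4 h after dosing. Initial duplicate screen at 25 uM, actives in concentration series; loss of signal versus DMSO.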"}, "[6]": {"molecular_target": "human Opioid Receptor Delta 1 (Opiate D1), OPRD1 (gene 4985) (UniProt P41143)", "sequence (P41143 whole entry, looked up)": "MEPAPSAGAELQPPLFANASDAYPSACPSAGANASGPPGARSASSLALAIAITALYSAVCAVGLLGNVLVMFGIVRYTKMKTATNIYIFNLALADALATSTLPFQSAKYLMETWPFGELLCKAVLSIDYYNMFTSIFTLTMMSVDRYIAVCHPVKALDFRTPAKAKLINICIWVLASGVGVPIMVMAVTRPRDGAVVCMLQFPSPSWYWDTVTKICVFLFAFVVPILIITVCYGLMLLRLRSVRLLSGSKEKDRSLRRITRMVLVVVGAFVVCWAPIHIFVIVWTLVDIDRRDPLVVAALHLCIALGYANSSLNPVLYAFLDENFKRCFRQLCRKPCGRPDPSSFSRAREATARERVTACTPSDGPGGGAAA", "experiment": "NVS_GPCR_hOpiate_D1: NovaScreen (NVS) G Protein-Coupled Receptor Assay for human Opioid Receptor Delta 1 (Opiate D1) (AID 2283280)", "how_it_was_run": "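Radioligand displacement on membranes from CHO cells expressing the receptor, read by filter scintillation counting 1 h after dosing. Duplicate single-point screen at 25 uM, then concentration series for actives; loss of signal versus DMSO.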"}, "[7]": {"molecular_target": "human Thromboxane A2 Receptor (TXA2), TBXA2R (gene 6915) (UniProt P21731)", "sequence (P21731 whole entry, looked up)": "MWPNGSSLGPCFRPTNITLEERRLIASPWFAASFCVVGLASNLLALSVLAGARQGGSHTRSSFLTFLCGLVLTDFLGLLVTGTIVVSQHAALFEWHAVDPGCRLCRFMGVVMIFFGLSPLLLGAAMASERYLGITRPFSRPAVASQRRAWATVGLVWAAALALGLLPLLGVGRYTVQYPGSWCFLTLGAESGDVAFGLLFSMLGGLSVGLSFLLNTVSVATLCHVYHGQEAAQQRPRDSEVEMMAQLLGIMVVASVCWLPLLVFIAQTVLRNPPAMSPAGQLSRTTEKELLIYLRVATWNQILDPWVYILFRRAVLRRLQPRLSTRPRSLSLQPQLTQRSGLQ", "experiment": "NVS_GPCR_hTXA2: NovaScreen (NVS) G Protein-Coupled Receptor Assay for human Thromboxane A2 Receptor (TXA2) (AID 2283282)", "how_it_was_run": "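Biochem binding, human platelets, cell-free; competitive radioligand displacement; 1 h; filter radiodetection. 25 uM duplicate primary, conc. series secondary; DMSO neg. ctrl.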"}, "[8]": {"molecular_target": "human Orphanin, Opioid Related Nociceptin Receptor 1 (ORL1), OPRL1 (gene 4987) (UniProt P41146)", "sequence (P41146 whole entry, looked up)": "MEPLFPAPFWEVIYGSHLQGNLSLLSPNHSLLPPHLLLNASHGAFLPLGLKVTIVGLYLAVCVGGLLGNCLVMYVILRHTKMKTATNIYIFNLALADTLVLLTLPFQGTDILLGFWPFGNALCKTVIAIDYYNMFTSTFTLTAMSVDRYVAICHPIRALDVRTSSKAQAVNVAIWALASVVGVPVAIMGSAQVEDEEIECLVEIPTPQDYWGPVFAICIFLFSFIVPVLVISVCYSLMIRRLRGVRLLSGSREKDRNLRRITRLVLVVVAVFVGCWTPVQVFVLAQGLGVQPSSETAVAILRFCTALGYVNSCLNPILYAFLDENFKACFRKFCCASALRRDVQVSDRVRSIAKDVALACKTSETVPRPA", "experiment": "NVS_GPCR_hORL1: NovaScreen (NVS) G Protein-Coupled Receptor Assay for human Orphanin, Opioid Related Nociceptin Receptor 1 (ORL1) (AID 2283283)", "how_it_was_run": "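Filter-based radioligand displacement with receptor extracted from HEK293 cells, read 1 hour after dosing by scintillation counting. Duplicate single-point screen at 25 uM; qualifying chemicals then run in concentration-response to 50 uM, analysed relative to DMSO.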"}, "[9]": {"molecular_target": "human Histamine 1 Receptor (H1), HRH1 (gene 3269) (UniProt P35367)", "sequence (P35367 whole entry, looked up)": "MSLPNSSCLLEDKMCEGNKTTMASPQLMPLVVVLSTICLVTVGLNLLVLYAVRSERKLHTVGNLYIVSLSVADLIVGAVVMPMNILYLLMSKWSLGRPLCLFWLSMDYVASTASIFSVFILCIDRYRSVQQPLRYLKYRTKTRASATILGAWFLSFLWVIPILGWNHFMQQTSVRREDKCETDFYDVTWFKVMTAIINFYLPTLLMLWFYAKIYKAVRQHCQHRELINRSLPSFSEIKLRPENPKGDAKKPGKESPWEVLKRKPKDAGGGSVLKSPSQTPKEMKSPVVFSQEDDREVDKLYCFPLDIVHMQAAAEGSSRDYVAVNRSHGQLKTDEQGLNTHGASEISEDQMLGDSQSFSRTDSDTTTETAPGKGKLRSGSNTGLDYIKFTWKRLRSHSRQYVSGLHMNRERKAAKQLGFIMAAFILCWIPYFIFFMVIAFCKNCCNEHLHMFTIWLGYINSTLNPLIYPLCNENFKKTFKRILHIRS", "experiment": "NVS_GPCR_hH1: NovaScreen (NVS) G Protein-Coupled Receptor Assay for human Histamine 1 Receptor (H1) (AID 2283268)", "how_it_was_run": "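Cell-free radioligand displacement at human H1 receptor, 1 h, filter scintillation counting; primary screen 25 uM in duplicate, hits in concentration series; loss of binding fitted vs DMSO.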"}, "[10]": {"molecular_target": "Muscarinic acetylcholine receptor M1 (Homo sapiens) (UniProt P11229)", "experiment": "NVS_GPCR_hM1: NovaScreen (NVS) G Protein-Coupled Receptor Assay for human Muscarinic, M1 Receptor (AID 2283270)", "how_it_was_run": "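Cell-free radioligand displacement using membrane protein extracted from CHO cells, read by filter-based scintillation counting 1 h after dosing. Loss of bound signal fitted versus DMSO; primary screen single concentration 25 uM in duplicate, actives followed by concentration series.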"}, "[11]": {"molecular_target": "Muscarinic acetylcholine receptor M2 (Homo sapiens) (UniProt P08172)", "sequence (P08172 whole entry, looked up)": "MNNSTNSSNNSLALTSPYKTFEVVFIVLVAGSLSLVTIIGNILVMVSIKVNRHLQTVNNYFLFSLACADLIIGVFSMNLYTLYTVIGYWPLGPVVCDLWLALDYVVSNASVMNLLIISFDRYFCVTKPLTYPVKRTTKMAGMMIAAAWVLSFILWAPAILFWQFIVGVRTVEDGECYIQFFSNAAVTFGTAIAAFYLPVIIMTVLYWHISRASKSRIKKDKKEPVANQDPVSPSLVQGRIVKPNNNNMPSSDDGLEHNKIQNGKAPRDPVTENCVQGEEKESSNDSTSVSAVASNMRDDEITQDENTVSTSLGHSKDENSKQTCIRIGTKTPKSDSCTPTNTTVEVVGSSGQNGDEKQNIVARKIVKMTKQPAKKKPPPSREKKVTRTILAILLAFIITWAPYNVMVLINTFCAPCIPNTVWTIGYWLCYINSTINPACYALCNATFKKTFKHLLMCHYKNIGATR", "experiment": "NVS_GPCR_hM2: NovaScreen (NVS) G Protein-Coupled Receptor Assay for human Muscarinic, M2 Receptor (AID 2283273)", "how_it_was_run": "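Radioligand displacement on human M2 receptor membranes from CHO cells, 1 h incubation, filtration with scintillation counting. Primary screen in duplicate at 25 uM; actives retested in concentration series; loss of signal fitted versus DMSO.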"}, "[12]": {"molecular_target": "human Neuropeptide Receptor Y1 (NPY1), NPY1R (gene 4886) (UniProt P25929)", "experiment": "NVS_GPCR_hNPY1: NovaScreen (NVS) G Protein-Coupled Receptor Assay for human Neuropeptide Receptor Y1 (NPY1) (AID 2283276)", "how_it_was_run": "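Cell-free radioligand binding using receptor extracted from SK-N-MC cells, 1 h incubation, filter-based scintillation counting. Primary screen single concentration 25 uM in duplicate; actives followed in concentration series. Loss of bound signal scored versus DMSO.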"}, "[13]": {"molecular_target": "mouse Cholecystokinin, CCK1 Receptor (CCKA), Cckar (gene 12425) (UniProt O08786)", "experiment": "NVS_GPCR_mCCKAPeripheral: NovaScreen (NVS) G Protein-Coupled Receptor Assay for mouse Cholecystokinin, CCK1 Receptor (CCKA) (AID 2283285)", "how_it_was_run": "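Radioligand competitive displacement on mouse pancreatic membranes, 2 h incubation; filter-based scintillation counting, loss of signal versus DMSO. Single-concentration screen at 25 uM in duplicate, actives retested in concentration-response up to 50 uM.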"}, "[14]": {"molecular_target": "Muscarinic acetylcholine receptor M3 (Homo sapiens) (UniProt P20309)", "experiment": "NVS_GPCR_hM3: NovaScreen (NVS) G Protein-Coupled Receptor Assay for human Muscarinic, M3 Receptor (AID 2283272)", "how_it_was_run": "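Radioligand displacement binding on human M3 receptor in CHO-derived membranes, 1 h incubation, filter-based scintillation counting. Primary screen in duplicate at 25 uM; actives followed up in concentration series; loss of signal versus DMSO.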"}, "[15]": {"molecular_target": "Neuropeptide Y receptor type 2 (Homo sapiens) (UniProt P49146)", "sequence (P49146 whole entry, looked up)": "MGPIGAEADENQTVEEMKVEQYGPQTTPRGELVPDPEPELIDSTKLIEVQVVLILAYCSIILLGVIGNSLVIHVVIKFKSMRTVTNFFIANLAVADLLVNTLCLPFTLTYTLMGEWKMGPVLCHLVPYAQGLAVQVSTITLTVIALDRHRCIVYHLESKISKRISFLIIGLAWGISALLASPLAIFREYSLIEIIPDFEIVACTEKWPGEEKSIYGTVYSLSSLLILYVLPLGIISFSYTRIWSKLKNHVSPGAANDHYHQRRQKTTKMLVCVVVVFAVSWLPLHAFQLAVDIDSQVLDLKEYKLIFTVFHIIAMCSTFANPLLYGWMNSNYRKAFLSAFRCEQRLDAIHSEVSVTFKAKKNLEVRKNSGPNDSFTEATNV", "experiment": "NVS_GPCR_hNPY2: NovaScreen (NVS) G Protein-Coupled Receptor Assay for human Neuropeptide Receptor Y2 (NPY2) (AID 2283277)", "how_it_was_run": "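Radioligand binding on membranes extracted from SK-N-MC cells, cell-free, read 1 h after dosing by filter-based scintillation counting. Loss of signal vs DMSO. Primary screen in duplicate at 25 uM; actives followed up in concentration-response up to 50 uM.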"}, "[16]": {"molecular_target": "human Purinergic Receptor P2Y, P2RY1 (gene 5028) (UniProt P47900)", "experiment": "NVS_GPCR_hPY2: NovaScreen (NVS) G Protein-Coupled Receptor Assay for human Purinergic Receptor P2Y (AID 2283281)", "how_it_was_run": "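Cell-free radioligand binding using U937-derived protein, 1 h after dosing, filter-based scintillation counting. Screened in duplicate at 25 uM; actives rerun as concentration-response up to 50 uM; loss of signal versus DMSO.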"}, "[17]": {"molecular_target": "human Leukotriene B4 Receptor 1 (LTB4-BLT1), LTB4R (gene 1241) (UniProt Q15722)", "experiment": "NVS_GPCR_hLTB4_BLT1: NovaScreen (NVS) G Protein-Coupled Receptor Assay for human Leukotriene B4 Receptor 1 (LTB4-BLT1) (AID 2283271)", "how_it_was_run": "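Radioligand displacement binding on receptor extracted from human neutrophils, cell-free, 1 h after dosing; filter-based scintillation counting. Primary screen in duplicate at 25 uM, actives retested in concentration-response up to 50 uM; loss of signal versus DMSO.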"}},
  "note": "Results filed as inconclusive are left out. Calls of active or inactive are those of the source. How the source made its calls: active means hit-call score of the fitted dose curve at least 0.9, where 1 is the maximum; inconclusive means response in the unintended direction; inactive means score below 0.9.",
  "data": [
    {"smiles": "C=CCc1cc(S(=O)(=O)c2ccc(O)c(CC=C)c2)ccc1O", "values": [
      {"measurement": "AC50", "setting": "[1]", "value": "33.1 µM (active)"},
      {"measurement": "AC50", "setting": "[2]", "value": "9.78 µM (active)"},
      {"measurement": "outcome", "setting": "[3]", "value": "inactive"},
      {"measurement": "AC50", "setting": "[4]", "value": "25 µM (active)"},
      {"measurement": "AC50", "setting": "[5]", "value": "20.6 µM (active)"},
      {"measurement": "AC50", "setting": "[6]", "value": "15.5 µM (active)"},
      {"measurement": "AC50", "setting": "[7]", "value": "6.66 µM (active)"},
      {"measurement": "outcome", "setting": "[8]", "value": "inactive"}
    ]},
    {"smiles": "CCn1nc(C)c2c1C(=O)NCC(c1ccc(O)cc1)=N2", "values": [
      {"measurement": "outcome", "setting": "[9]", "value": "inactive"},
      {"measurement": "outcome", "setting": "[2]", "value": "inactive"},
      {"measurement": "outcome", "setting": "[10]", "value": "inactive"},
      {"measurement": "outcome", "setting": "[11]", "value": "inactive"},
      {"measurement": "outcome", "setting": "[3]", "value": "inactive"},
      {"measurement": "outcome", "setting": "[4]", "value": "inactive"},
      {"measurement": "outcome", "setting": "[12]", "value": "inactive"},
      {"measurement": "outcome", "setting": "[5]", "value": "inactive"},
      {"measurement": "AC50", "setting": "[7]", "value": "14.4 µM (active)"}
    ]},
    {"smiles": "CC(C)C(=O)Nc1ccc([N+](=O)[O-])c(C(F)(F)F)c1", "values": [
      {"measurement": "AC50", "setting": "[7]", "value": "4.96 µM (active)"},
      {"measurement": "outcome", "setting": "[13]", "value": "inactive"}
    ]},
    {"smiles": "O=c1[nH]cnc2c1ncn2[C@H]1CC[C@@H](CO)O1", "values": [
      {"measurement": "AC50", "setting": "[1]", "value": "32.7 µM (active)"},
      {"measurement": "outcome", "setting": "[2]", "value": "inactive"}
    ]},
    {"smiles": "CCc1ccc(O)c(C(C)(C)C)c1", "values": [
      {"measurement": "outcome", "setting": "[1]", "value": "inactive"}
    ]},
    {"smiles": "CCCCCCCCCC", "values": [
      {"measurement": "outcome", "setting": "[1]", "value": "inactive"},
      {"measurement": "outcome", "setting": "[2]", "value": "inactive"},
      {"measurement": "outcome", "setting": "[11]", "value": "inactive"},
      {"measurement": "outcome", "setting": "[3]", "value": "inactive"},
      {"measurement": "outcome", "setting": "[12]", "value": "inactive"},
      {"measurement": "outcome", "setting": "[5]", "value": "inactive"}
    ]},
    {"smiles": "O=C(O)c1ccc2c(c1)nc(C(=O)NC1CCN(C3CC3)CC1)n2Cc1cc(-c2ccc(Cl)s2)on1", "values": [
      {"measurement": "outcome", "setting": "[6]", "value": "inactive"}
    ]},
    {"smiles": "OCCOCCOCCO", "values": [
      {"measurement": "outcome", "setting": "[8]", "value": "inactive"}
    ]},
    {"smiles": "CCCCCCCCCCCCCCCCOS(=O)(=O)O", "values": [
      {"measurement": "outcome", "setting": "[1]", "value": "inactive"},
      {"measurement": "AC50", "setting": "[9]", "value": "18.1 µM (active)"},
      {"measurement": "AC50", "setting": "[2]", "value": "4.49 µM (active)"},
      {"measurement": "AC50", "setting": "[14]", "value": "8.33 µM (active)"},
      {"measurement": "AC50", "setting": "[4]", "value": "8.94 µM (active)"},
      {"measurement": "outcome", "setting": "[15]", "value": "inactive"},
      {"measurement": "AC50", "setting": "[6]", "value": "3.9 µM (active)"},
      {"measurement": "AC50", "setting": "[16]", "value": "5.47 µM (active)"},
      {"measurement": "AC50", "setting": "[7]", "value": "12.5 µM (active)"}
    ]},
    {"smiles": "CCCCCCCC/C=C\\CCCCCCCC(=O)OC[C@@H](O)[C@H]1OC[C@H](O)[C@H]1O", "values": [
      {"measurement": "AC50", "setting": "[2]", "value": "34.5 µM (active)"},
      {"measurement": "outcome", "setting": "[15]", "value": "inactive"},
      {"measurement": "AC50", "setting": "[7]", "value": "25 µM (active)"}
    ]},
    {"smiles": "CCCCCCCC1CCC(=O)O1", "note": "(centres undefined)", "values": [
      {"measurement": "outcome", "setting": "[17]", "value": "inactive"}
    ]},
    {"smiles": "CCCCOC(=O)c1ccccc1", "values": [
      {"measurement": "outcome", "setting": "[7]", "value": "inactive"}
    ]}
  ]
}
